Results from PubChem BioAssay (NCI).
Compounds without any hit were thinned out: in the full panel of roughly 83,000, 20% have a hit.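 Single-dose data. Exposure time 48 hours. Values below 10 considered active.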 Values without a mark were called inactive. Active and inactive are the calls of the source.

tested on: MDA-MB-435 melanoma; test: NCI-60 one-dose screen, 48 h (100 = growth as untreated, 0 = no growth, -100 = all killed); settings: 10 µM unless noted
Method: Growth inhibition of the MDA-MB-435 human Melanoma tumor cell line is measured as a screen for anti-cancer activity. Cells are grown in 96 well plates and exposed to the test compound for 48 hours. Compounds are tested at a single concentration, which is 10^-5 M for most compounds. The reported endpoint is percent growth (GI% or GIPRCNT), where numbers from 0 - 100% represent growth inhibition, and numbers from -100% - 0 represent cell death. For example, a value of 40 represents 60% growth inhibition. A value of 0 means no net growth occurred over the course of the experiment. A value of -40 indicates 40% of cells at the beginning of the experiment died by the end of the experiment. A value of -100 means all cells are dead at the end of the experiment.
NCI-60 Human Tumor Cell Lines Screen was performed using the standard one-dose NCI protocol, which is described in more detail at https://dtp.cancer.gov/discovery_development/nci-60/default.htm.
Compounds with GIPRCNT values below 10 were considered active. Activity score was based on GIPRCNT using the following formula: […]
Score is 0 for GIPRCNT values of 100 or above, 50 for GIPRCNT values of 0, and 100 for GIPRCNT values of -100.

O=C(Nc1cccc2ccccc12)c1cc2ccccc2cc1O was tested, and the growth was 0.191% (active).
With NC(=O)c1cccc(-c2ccc(S(=O)(=O)Nc3ccc4c(c3)N(C(=O)C3CC3)CCC4)cc2)c1 the growth was 1.89% (active).
For CCNC(=O)N1CCc2c(Cl)c3c(c(OC)c2[C@@H]1[C@H]1OCc2c1ccc(OC)c2OC)OCCO3, the growth was -43.4% (active).
In the case of Nc1cccc2c1C(=O)c1cccc(NC(=O)c3ccccc3)c1C2=O, the growth was -56.4% (active).
COc1ccc(C=C2c3ccccc3-c3ccccc32)cc1 was tested, and the growth was -10.4% (active).
CCOc1cc(/C=N\NC(=O)N/N=C/c2ccc(O)c(OCC)c2)ccc1O was tested, and the growth was -14.6% (active).
With O=C1C(Cl)=C(Nc2ccc3cn[nH]c3c2)C(=O)c2ccccc21 the growth was -95% (active).
For COc1cc2c(c(OC)c1OC)-c1cc(I)c(O)cc1[C@@H](NC(C)=O)CC2, the growth was 6.18% (active).
With C=C(C)[C@@H]1CC[C@]2(C(=O)NCCNCCNCCN)CC[C@]3(C)[C@H](CC[C@@H]4[C@@]5(C)CCC(=O)C(C)(C)[C@@H]5CC[C@]43C)[C@@H]12 the growth was -49.9% [100 µM] (active).
With COc1ccc2[nH]c(C(=O)N3CCN(C(=O)OCc4ccc5c(Br)cc(Br)c(O)c5n4)CC3)cc2c1 the growth was -86.6% (active).
With CC[C@@H]1NC(=O)[C@@H]2CCCCN2C(=O)[C@@H]2CCCN2C(=O)[C@@H](NC(=O)[C@H](Cc2cc(F)cc(F)c2)NC(=O)Nc2ccc(C3CC3)cc2F)[C@H](C)OC(=O)[C@@H]2C[C@@H](C)CN2C1=O the growth was 3.08% (active).

Compared with CCn1cc(-c2cc(-c3ccc(Cl)cc3)nc(N)n2)c(-c2ccc(Br)cc2)n1, O=C(CCCCCCSc1nc(-c2ccc(Cl)cc2)cc(-c2ccc(Cl)cc2)n1)NO is lower in growth: 92.8% for the first, 43.5% for the second.

Compared with CCOC(=O)c1cnc2ccc(Br)cc2c1Nc1cccc(S(N)(=O)=O)c1, CCOC(=O)c1cc(C(=O)c2ccc(OC)c(OC)c2)n2ccc(-c3ccccn3)cc12 is lower in growth: 101% for the first, 70.7% for the second.

Compared with CNC(=O)c1cc(Oc2ccc3nc(NC(=O)c4ccc5ncccc5c4)sc3c2)ccn1, COc1ccc(-c2ccc(NNC(=O)c3ccc(F)cc3)nn2)cc1OC is lower in growth: 91.6% for the first, 83.2% for the second.

First: Cn1cc(-c2noc(-c3cn(C)c4ncc(F)cc34)n2)c2cc(Br)ccc21
Second: O=C(O)c1cn(C2CC2)c2cc(N3CCN(Cc4cc(Cl)ccc4O)CC3)c(F)cc2c1=O
The growth of the first is lower: 72.3% for the first, 74.2% for the second.

First: Cc1nc(-c2ccccc2)sc1CC#N
Second: c1ccc(-c2nnc(-c3c[nH]c4ncccc34)s2)cc1
The growth of the first is higher: 105% for the first, 94.8% for the second.

First: Nc1nc(Cl)c2ncn(Cc3cc4c(cc3I)OCO4)c2n1
Second: Nc1nc(N)c2c(n1)NC(c1ccc(F)cc1)C1CCc3ccccc3C1=N2 (stereo not given)
The growth of the first is lower: 34.6% for the first, 54.4% for the second.

Compared with CC(C)CCSC1=CC(=O)c2ccccc2C1=O, CC(C)C1=NOC(=O)C1=Cc1cn(-c2ccccc2)nc1-c1cccc([N+](=O)[O-])c1 is higher in growth: 63.8% for the first, 80% for the second.

Compared with CC1(C)C(=NO)C(C)(C)C1=NO, CC1=CC[C@@H]2C(C)(C)C(=O)CC[C@@]2(C)[C@@H]1COc1ccc2ccc(=O)oc2c1 is lower in growth: 92.2% for the first, 80.5% for the second.

Compared with C#CC(OC(=O)N(C)C)(c1ccccc1)c1ccc(F)cc1 (stereo not given), O=C(N=c1n(-c2ccccc2)nc2n1CCN2C1=NCCN1)c1ccc(Cl)cc1 is lower in growth: 120% for the first, 42.1% for the second.

Going from CCCCCC1CCCCN1C(=O)OCCCC (stereo not given) to Cc1ccc(NCCN2CCCCC2)c2c(=O)c3ccccc3sc12, the growth falls from 105% to 31.4%.

Going from O=C(CSc1nc2ccc([N+](=O)[O-])cc2[nH]1)Nc1cccc(Cl)c1 to Nc1ccc(Cl)c([N+](=O)[O-])c1, the growth rises from 20.5% to 95.1%.

First: C=C1C(=O)O[C@H]2[C@H]1CC/C(COC(=O)NCc1ccc(Cn3c(=O)sn(-c4ccc(Cl)cc4)c3=O)cc1)=C\CC[C@@]1(C)O[C@@H]21
Second: Cc1cccc(/C=C2\N=C(c3ccccc3)N(c3ccc(S(N)(=O)=O)cc3)C2=O)c1
The growth of the first is lower: 82.9% for the first, 92.3% for the second.

First: CN(C)CCCNc1nc(-c2cccc(C(Cl)(Cl)Cl)c2)nc(C(Cl)(Cl)Cl)n1
Second: CCOc1cc(NC(=O)c2ccccc2)c(OCC)cc1N
The growth of the first is lower: 105% for the first, 107% for the second.

First: CC(C)=CC/C=C(/C)[C@H]1CC[C@]2(C)[C@@H]1CC[C@@H]1[C@@]3(C)CC/C(=N/O)C(C)(C)[C@@H]3CC[C@]12C
Second: CC1(C)CC[C@]23CC[C@]4(C)[C@H](CC[C@@H]5[C@@]6(C)C/C(=C/c7ccncc7)C(=O)C(C)(C)[C@@H]6CC[C@]54C)[C@H]2[C@H]1OC3=O
The growth of the first is lower: 52.2% [100 µM] for the first, 78.7% [100 µM] for the second.

Work on CC(C)[C@H]1CCC2=C3CC[C@]45OC(=O)[C@@]6(CCC(C)(C)C[C@H]64)CC[C@@]5(C)[C@]3(C)CC[C@@]21C yielded a growth of 78.5% [100 µM].
